Assay results from PMC7862700, “An all-to-all approach to the identification of sequence-specific readers for epigenetic DNA modifications on cytosine”.

Target: T1, FLI1 (Homo sapiens, UniProt Q01543 1-452)
T1 sequence: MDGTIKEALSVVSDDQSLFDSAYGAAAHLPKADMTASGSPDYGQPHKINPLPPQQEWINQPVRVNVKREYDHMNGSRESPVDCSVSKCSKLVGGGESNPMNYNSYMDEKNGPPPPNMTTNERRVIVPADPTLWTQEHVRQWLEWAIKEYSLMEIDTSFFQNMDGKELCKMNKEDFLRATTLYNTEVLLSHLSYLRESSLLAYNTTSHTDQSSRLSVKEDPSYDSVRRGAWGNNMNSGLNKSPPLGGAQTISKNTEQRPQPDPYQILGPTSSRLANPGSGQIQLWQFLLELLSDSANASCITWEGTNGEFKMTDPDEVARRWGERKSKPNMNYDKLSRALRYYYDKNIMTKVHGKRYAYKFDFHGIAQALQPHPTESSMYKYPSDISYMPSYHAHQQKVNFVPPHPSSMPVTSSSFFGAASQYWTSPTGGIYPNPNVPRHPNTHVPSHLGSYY
Assay: DAPPL (digital affinity profiling via proximity ligation, sequencing); 10 mM Tris-HCl pH 7.5, 50 mM NaCl, 1 mM DTT, 4% glycerol, room temperature, 30 min; GST-TFs on glutathione beads, 16-mer random dsDNA library, 0.1% formaldehyde crosslink after washing; high values mean tight binding
Conditions: protein: recombinant; tags: N-terminal GST; dsDNA, one strand shown
Procedure, shortened: (§1)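 GST fusions of human transcription factors were expressed in yeast and captured with glutathione beads. Once given DNA barcodes and pooled alongside a tag-only sample, they were incubated for 30 min at room temperature with 200 nmole of a random double-stranded 16-mer DNA library in Tris/NaCl/DTT/glycerol buffer, then washed, crosslinked (0.1% formaldehyde), proximity-ligated, PCR-amplified and sequenced on an Illumina NextSeq500. The binding signal of each hexamer is its read frequency for a factor divided by its frequency for the tag-only sample.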

Row | Sequence | binding signal
1 | ACATAC | 1.18 fold enrichment (6-mer frequency, TF over GST control)
2 | GACATC | 1.36 fold enrichment (6-mer frequency, TF over GST control)
3 | ATCAAT | 1.12 fold enrichment (6-mer frequency, TF over GST control)
4 | GTCTTA | 1.1 fold enrichment (6-mer frequency, TF over GST control)
5 | AGCGAC | 1.09 fold enrichment (6-mer frequency, TF over GST control)
6 | TGAAAC | 1.31 fold enrichment (6-mer frequency, TF over GST control)
7 | AACCGG | 1.43 fold enrichment (6-mer frequency, TF over GST control)
8 | CGACTA | 1.24 fold enrichment (6-mer frequency, TF over GST control)
9 | CGATAT | 1.14 fold enrichment (6-mer frequency, TF over GST control)
10 | TGTTTA | 1.2 fold enrichment (6-mer frequency, TF over GST control)
11 | TGCCTT | 1.29 fold enrichment (6-mer frequency, TF over GST control)
12 | TAAGCT | 1.21 fold enrichment (6-mer frequency, TF over GST control)
13 | GATAAT | 1.04 fold enrichment (6-mer frequency, TF over GST control)
14 | TCGTTC | 1.17 fold enrichment (6-mer frequency, TF over GST control)
15 | ATTGCT | 1.24 fold enrichment (6-mer frequency, TF over GST control)
16 | TCATCA | 1.18 fold enrichment (6-mer frequency, TF over GST control)
17 | TGTCTC | 1.31 fold enrichment (6-mer frequency, TF over GST control)
18 | GTACAT | 1.4 fold enrichment (6-mer frequency, TF over GST control)
19 | CCACTG | 1.16 fold enrichment (6-mer frequency, TF over GST control)
20 | CTGGGT | 1.21 fold enrichment (6-mer frequency, TF over GST control)

Row | Sequence | binding signal
21 | CCCACT | 1.36 fold enrichment (6-mer frequency, TF over GST control)
22 | TCTCAA | 1.38 fold enrichment (6-mer frequency, TF over GST control)
23 | GCTCAT | 1.23 fold enrichment (6-mer frequency, TF over GST control)
24 | TGCCAT | 1.11 fold enrichment (6-mer frequency, TF over GST control)
25 | ATTAAC | 1.29 fold enrichment (6-mer frequency, TF over GST control)
26 | CGTAAC | 1.19 fold enrichment (6-mer frequency, TF over GST control)
27 | ACGGAA | 1.66 fold enrichment (6-mer frequency, TF over GST control)
28 | AGCCTA | 1.06 fold enrichment (6-mer frequency, TF over GST control)
29 | CACTGT | 1.12 fold enrichment (6-mer frequency, TF over GST control)
30 | TCCATC | 1.28 fold enrichment (6-mer frequency, TF over GST control)
31 | TTGCTC | 1.35 fold enrichment (6-mer frequency, TF over GST control)
32 | TTAGAA | 1 fold enrichment (6-mer frequency, TF over GST control)
33 | CACATC | 1.39 fold enrichment (6-mer frequency, TF over GST control)
34 | TCTACA | 1.12 fold enrichment (6-mer frequency, TF over GST control)
35 | ACTACA | 1.32 fold enrichment (6-mer frequency, TF over GST control)
36 | ATGGGC | 1.28 fold enrichment (6-mer frequency, TF over GST control)
37 | TGAACC | 1.17 fold enrichment (6-mer frequency, TF over GST control)
38 | CCATTC | 1.22 fold enrichment (6-mer frequency, TF over GST control)
39 | TTAGGT | 1.11 fold enrichment (6-mer frequency, TF over GST control)

Target: T2, ELK1 (Homo sapiens, UniProt P19419 1-428)
T2 sequence: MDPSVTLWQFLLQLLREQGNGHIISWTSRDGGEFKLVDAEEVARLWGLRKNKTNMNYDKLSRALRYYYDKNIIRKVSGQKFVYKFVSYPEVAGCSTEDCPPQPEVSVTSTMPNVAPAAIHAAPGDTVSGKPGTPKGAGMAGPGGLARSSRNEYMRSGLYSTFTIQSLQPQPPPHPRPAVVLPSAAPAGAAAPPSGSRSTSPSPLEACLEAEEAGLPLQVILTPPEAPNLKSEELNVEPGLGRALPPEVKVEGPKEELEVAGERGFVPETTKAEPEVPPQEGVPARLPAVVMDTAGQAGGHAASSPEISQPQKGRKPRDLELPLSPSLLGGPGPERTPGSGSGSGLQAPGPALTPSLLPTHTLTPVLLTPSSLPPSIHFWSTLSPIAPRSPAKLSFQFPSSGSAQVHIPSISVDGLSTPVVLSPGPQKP
Assay: as above
Conditions: protein: recombinant; tags: N-terminal GST; dsDNA, one strand shown
Procedure, shortened: as §1

Row | Sequence | binding signal
40 | ACATAC | 1.14 fold enrichment (6-mer frequency, TF over GST control)
41 | GACATC | 1.4 fold enrichment (6-mer frequency, TF over GST control)
42 | ATCAAT | 1.01 fold enrichment (6-mer frequency, TF over GST control)
43 | GTCTTA | 1.14 fold enrichment (6-mer frequency, TF over GST control)
44 | AGCGAC | 1.15 fold enrichment (6-mer frequency, TF over GST control)
45 | TGAAAC | 1.29 fold enrichment (6-mer frequency, TF over GST control)
46 | AACCGG | 1.58 fold enrichment (6-mer frequency, TF over GST control)
47 | CGACTA | 1.31 fold enrichment (6-mer frequency, TF over GST control)
48 | CGATAT | 1.03 fold enrichment (6-mer frequency, TF over GST control)
49 | TGTTTA | 1.09 fold enrichment (6-mer frequency, TF over GST control)
50 | TGCCTT | 1.38 fold enrichment (6-mer frequency, TF over GST control)
51 | TAAGCT | 1.24 fold enrichment (6-mer frequency, TF over GST control)
52 | GATAAT | 1.05 fold enrichment (6-mer frequency, TF over GST control)
53 | TCGTTC | 1.15 fold enrichment (6-mer frequency, TF over GST control)
54 | ATTGCT | 1.19 fold enrichment (6-mer frequency, TF over GST control)
55 | TCATCA | 1.16 fold enrichment (6-mer frequency, TF over GST control)
56 | TGTCTC | 1.31 fold enrichment (6-mer frequency, TF over GST control)
57 | GTACAT | 1.35 fold enrichment (6-mer frequency, TF over GST control)
58 | CCACTG | 1.11 fold enrichment (6-mer frequency, TF over GST control)
59 | CTGGGT | 1.1 fold enrichment (6-mer frequency, TF over GST control)

Row | Sequence | binding signal
60 | CCCACT | 1.45 fold enrichment (6-mer frequency, TF over GST control)
61 | TCTCAA | 1.27 fold enrichment (6-mer frequency, TF over GST control)
62 | GCTCAT | 1.29 fold enrichment (6-mer frequency, TF over GST control)
63 | TGCCAT | 1.06 fold enrichment (6-mer frequency, TF over GST control)
64 | ATTAAC | 1.16 fold enrichment (6-mer frequency, TF over GST control)
65 | CGTAAC | 1.12 fold enrichment (6-mer frequency, TF over GST control)
66 | ACGGAA | 1.69 fold enrichment (6-mer frequency, TF over GST control)
67 | AGCCTA | 1.05 fold enrichment (6-mer frequency, TF over GST control)
68 | CACTGT | 1.09 fold enrichment (6-mer frequency, TF over GST control)
69 | TCCATC | 1.28 fold enrichment (6-mer frequency, TF over GST control)
70 | TTGCTC | 1.4 fold enrichment (6-mer frequency, TF over GST control)
71 | TTAGAA | 1.02 fold enrichment (6-mer frequency, TF over GST control)
72 | CACATC | 1.45 fold enrichment (6-mer frequency, TF over GST control)
73 | TCTACA | 1.17 fold enrichment (6-mer frequency, TF over GST control)
74 | ACTACA | 1.21 fold enrichment (6-mer frequency, TF over GST control)
75 | ATGGGC | 1.29 fold enrichment (6-mer frequency, TF over GST control)
76 | TGAACC | 1.25 fold enrichment (6-mer frequency, TF over GST control)
77 | CCATTC | 1.09 fold enrichment (6-mer frequency, TF over GST control)
78 | TTAGGT | 1.12 fold enrichment (6-mer frequency, TF over GST control)

Target: T3, GABPA (Homo sapiens, UniProt Q06546 1-454)
T3 sequence: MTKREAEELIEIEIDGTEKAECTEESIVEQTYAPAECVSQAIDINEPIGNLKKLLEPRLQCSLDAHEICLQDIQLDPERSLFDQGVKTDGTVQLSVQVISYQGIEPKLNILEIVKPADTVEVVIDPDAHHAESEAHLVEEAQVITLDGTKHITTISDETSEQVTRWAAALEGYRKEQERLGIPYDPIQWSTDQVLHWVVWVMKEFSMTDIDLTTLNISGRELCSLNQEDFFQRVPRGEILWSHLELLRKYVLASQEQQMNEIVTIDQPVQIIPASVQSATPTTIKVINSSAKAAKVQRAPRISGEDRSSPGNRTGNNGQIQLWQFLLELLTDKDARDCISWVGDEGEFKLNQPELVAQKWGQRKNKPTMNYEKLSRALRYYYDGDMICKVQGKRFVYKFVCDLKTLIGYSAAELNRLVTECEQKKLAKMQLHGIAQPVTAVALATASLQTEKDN
Assay: as above
Conditions: protein: recombinant; tags: N-terminal GST; dsDNA, one strand shown
Procedure, shortened: as §1

Row | Sequence | binding signal
79 | ACATAC | 1.19 fold enrichment (6-mer frequency, TF over GST control)
80 | GACATC | 1.31 fold enrichment (6-mer frequency, TF over GST control)
81 | ATCAAT | 1.16 fold enrichment (6-mer frequency, TF over GST control)
82 | GTCTTA | 1.08 fold enrichment (6-mer frequency, TF over GST control)
83 | AGCGAC | 1.09 fold enrichment (6-mer frequency, TF over GST control)
84 | TGAAAC | 1.25 fold enrichment (6-mer frequency, TF over GST control)
85 | AACCGG | 1.33 fold enrichment (6-mer frequency, TF over GST control)
86 | CGACTA | 1.5 fold enrichment (6-mer frequency, TF over GST control)
87 | CGATAT | 1.08 fold enrichment (6-mer frequency, TF over GST control)
88 | TGTTTA | 1.18 fold enrichment (6-mer frequency, TF over GST control)
89 | TGCCTT | 1.54 fold enrichment (6-mer frequency, TF over GST control)
90 | TAAGCT | 1.17 fold enrichment (6-mer frequency, TF over GST control)
91 | GATAAT | 1.13 fold enrichment (6-mer frequency, TF over GST control)
92 | TCGTTC | 1.33 fold enrichment (6-mer frequency, TF over GST control)
93 | ATTGCT | 1.27 fold enrichment (6-mer frequency, TF over GST control)
94 | TCATCA | 1.17 fold enrichment (6-mer frequency, TF over GST control)
95 | TGTCTC | 1.31 fold enrichment (6-mer frequency, TF over GST control)
96 | GTACAT | 1.17 fold enrichment (6-mer frequency, TF over GST control)
97 | CCACTG | 1.25 fold enrichment (6-mer frequency, TF over GST control)
98 | CTGGGT | 1.18 fold enrichment (6-mer frequency, TF over GST control)

Row | Sequence | binding signal
99 | CCCACT | 1.26 fold enrichment (6-mer frequency, TF over GST control)
100 | TCTCAA | 1.27 fold enrichment (6-mer frequency, TF over GST control)
101 | GCTCAT | 1.23 fold enrichment (6-mer frequency, TF over GST control)
102 | TGCCAT | 1.26 fold enrichment (6-mer frequency, TF over GST control)
103 | ATTAAC | 1.22 fold enrichment (6-mer frequency, TF over GST control)
104 | CGTAAC | 1.17 fold enrichment (6-mer frequency, TF over GST control)
105 | ACGGAA | 1.58 fold enrichment (6-mer frequency, TF over GST control)
106 | AGCCTA | 1.12 fold enrichment (6-mer frequency, TF over GST control)
107 | CACTGT | 1.17 fold enrichment (6-mer frequency, TF over GST control)
108 | TCCATC | 1.15 fold enrichment (6-mer frequency, TF over GST control)
109 | TTGCTC | 1.37 fold enrichment (6-mer frequency, TF over GST control)
110 | TTAGAA | 1.01 fold enrichment (6-mer frequency, TF over GST control)
111 | CACATC | 1.33 fold enrichment (6-mer frequency, TF over GST control)
112 | TCTACA | 1.19 fold enrichment (6-mer frequency, TF over GST control)
113 | ACTACA | 1.32 fold enrichment (6-mer frequency, TF over GST control)
114 | ATGGGC | 1.3 fold enrichment (6-mer frequency, TF over GST control)
115 | TGAACC | 1.17 fold enrichment (6-mer frequency, TF over GST control)
116 | CCATTC | 1.1 fold enrichment (6-mer frequency, TF over GST control)
117 | TTAGGT | 1.2 fold enrichment (6-mer frequency, TF over GST control)
